# Where “and” joins values, the source holds several entries; their conditions need not be identical. Equal values may be shown once. Inconclusive results are not listed. Calls of active or inactive are those of the source. How the source made its calls, unless noted: active means hit-call score of the fitted dose curve at least 0.9, where 1 is the maximum; inactive means score below 0.9.
# Columns and labels:
# IYD (gene 389434) = assay: CCTE_GLTED_hIYD: CCTE's human Iodotyrosine Deiodinase (xIYD) Inhibition Assay, Great Lakes Toxicology and Ecology Division (GLTED) Lab (AID 2284317; active means hit-call score of the fitted dose curve at least 0.9, where 1 is the maximum;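 further: cell-free human IYD enzyme made in baculovirus insect cells; iodide freed from monoiodotyrosine measured by cerium arsenite color change at 420 nm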)
# Summary of the method: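 In the IYD assay, iodide released from MIT by insect-cell-expressed human enzyme was quantified after 3 h via Sandell-Kolthoff rate at 420 nm, with plate-wise normalization to MNT and solvent controls.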
# [1] = CCTE_Mundy_HCI_iCellGluta_NOG_NeuriteLength: CCTE's Neurite Outgrowth Assay in iCellGluta cells for Neurite Length, Mundy Lab (AID 2284318; active means hit-call score of the fitted dose curve at least 0.9, where 1 is the maximum)
# Summary of the method: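 Automated high-content imaging of betaIII-tubulin (Alexa Fluor-488) and Hoechst-stained cells gave neurite length, normalized to the DMSO baseline.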
# TTR (gene 7276) = assay: CCTE_GLTED_hTTR_0.5uM: CCTE's human Transthyretin (hTTR) Inhibition Assay, with 0.5uM TTR, Great Lakes Toxicology and Ecology Division (GLTED) Lab (AID 2284320)
# Summary of the method: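 Probe (ANSA) displacement from 0.5 uM human transthyretin was followed by fluorescence (ex 380, em 475) after a 2 h incubation with chemical. Activity was scored as signal loss and fitted positively relative to DMSO.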
# [2] = CCTE_Deisenroth_5AR_NBTE_donor: CCTE's 5alpha-reductase NanoBRET Target Engagement Assay […], Deisenroth Lab (AID 2284319); conditions: actives raise or lower the signal
# Summary of the method: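 HEK293T cells were reverse transfected with an SRD5A2-NanoLuc vector for 20 h, exposed to test chemical (8 points, 10 nM - 29.9 uM) for 3 h, then testosterone tracer for 2 h more. Donor luminescence (460 nm) was read; bidirectional fit versus DMSO.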
# [3] = CCTE_Deisenroth_5AR_NBTE_acceptor: CCTE's 5alpha-reductase NanoBRET Target Engagement Assay - Autofluorescence Screen, Deisenroth Lab (AID 2284321); conditions: actives raise or lower the signal;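 further: compound fluorescence in the acceptor channel under 460 nm excitation flags autofluorescence artifacts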
# Summary of the method: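 Autofluorescence check: ToxCast chemicals, nominal 100 uM, excitation 460 nm, n=3 runs. Acceptor fluorescence endpoint, bidirectional fit relative to DMSO. Parent assay in HEK293T, 5 h post-dose.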
# SRD5A2 (gene 6716) = assay: CCTE_Deisenroth_5AR_NBTE_ratio: CCTE's 5alpha-reductase NanoBRET Target Engagement Assay - Ratio, Deisenroth Lab (AID 2284322); conditions: actives raise or lower the signal
# Summary of the method: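 HEK293T cells transiently expressing an SRD5A2-NanoLuc fusion (20 h post-transfection) were exposed to test chemical (10 nM - 29.9 uM, 8 points) for 3 h, then testosterone tracer for a further 2 h. Acceptor/donor BRET ratio was fitted bidirectionally against DMSO baseline.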
# [4] = CCTE_Deisenroth_DEVTOX-GLR_legacy_CellCount: (Legacy) Viability Assessment in CCTE's DevTox GLR-Endo Assay, Deisenroth Lab (AID 2284331); conditions: actives raise or lower the signal
# Summary of the method: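 RUES2-GLR human pluripotent cells were seeded 24 h, then differentiated 48 h with two compound doses at 24 h intervals (10-point, 1 nM - 200 uM). Fixed nuclei were imaged and counted; bidirectional fitting versus 0.2% DMSO.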
# [5] = test system: Brachyury (BRA) Protein Expression, Deisenroth Lab, TBXT (gene 6862); assay: CCTE_Deisenroth_DEVTOX-GLR_legacy_Bra: (Legacy) CCTE's DevTox GLR-Endo Assay Evaluation of Brachyury (BRA) Protein Expression, Deisenroth Lab (AID 2284329)
# Summary of the method: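 High-content imaging of fixed RUES2-GLR cells after a 48-hour differentiation with two compound exposures yields percent cells whose Bra signal exceeds pluripotent control median by 5x BMAD; values are baseline-corrected to DMSO.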
# [6] = CCTE_Mundy_HCI_iCellGluta_NOG_NeuronCount: CCTE's Neurite Outgrowth Assay in iCellGluta cells for Neuron Count, Mundy Lab (AID 2284340; active means hit-call score of the fitted dose curve at least 0.9, where 1 is the maximum;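 further: cells fixed about 48 h after compound addition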)
# Summary of the method: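 Neuron count read by automated high-content imaging of Hoechst 33342 and betaIII-tubulin/Alexa Fluor-488 labelling in human iPSC glutamatergic neurons. Activity fitted relative to DMSO.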
# [7] = IUF_NPC2-5_viability_120hr: Viability Assessment at 120 hours in the Leibniz Research Institute for Environmental Medicine (IUF) Neural Progenitor Cell Migration and Differentiation Assay (NPC2-5) (AID 2284312)
# Summary of the method: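 Human fetal (GW 16-19) neural progenitor spheres of 0.3 mm were plated on poly-D-lysine/laminin in N2 differentiation medium and exposed from day 0 for 120 h, with half-medium refresh at day 3. Viability was read as alamar blue resazurin-to-resorufin fluorescence against DMSO.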
# [8] = TAMU_PeakParms_SingleDonor1434_Asystole: Texas A&M University (TAMU) 1.5-hr Human Induced Pluripotent Stem Cell (iPSC)-derived Cardiomyocytes Calcium (Ca+2) Flux Assay for Cardiotoxicity: Asystole (quiescence of beating) (AID 2284328; active means hit-call score of the fitted dose curve at least 0.9, where 1 is the maximum)
# Summary of the method: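 Human iPSC-derived cardiomyocytes (donor 1434) were exposed to 0.2, 1, 10 and 100 uM compound in 0.5% DMSO for 90 min at 37C. Ca2+-dye fluorescence gave average peak frequency; POD is EC95, a 95% beat-rate drop versus DMSO.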
# [9] = IUF_NPC1_cytotoxicity_72hr: Cytotoxicity Assessment at 72 hours in the Leibniz Research Institute for Environmental Medicine (IUF) Neural Progenitor Cell Proliferation Assay (NPC1) (AID 2284332; active means hit-call score of the fitted dose curve at least 0.9, where 1 is the maximum;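 further: rising LDH signal means more cytotoxicity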)
# Summary of the method: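 Cytotoxicity by LDH membrane-integrity assay on medium supernatants, fluorescence via resazurin reduction, after 3-day single exposure of primary hNPC spheres at 37C, pH 7.2-7.6 with growth factors. Fitted upward against baseline.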
smiles,measurement,setting,value
O=P(O)(O)CCC(F)(F)C(F)(F)C(F)(F)C(F)(F)C(F)(F)C(F)(F)C(F)(F)C(F)(F)F,outcome,IYD (gene 389434),inactive
same,outcome,[1],inactive
same,AC50,TTR (gene 7276),2.24 µM (active)
CCCCCCc1ccc(N)cc1,outcome,[2],inactive
same,outcome,[3],inactive
same,AC50,SRD5A2 (gene 6716),50 µM (active)
O=C(Nc1ccc(Cl)c(Cl)c1)c1cc(Cl)cc(Cl)c1O,AC50,IYD (gene 389434),77.4 µM (active)
CN(Cc1cnc2nc(N)nc(N)c2n1)c1ccc(C(=O)N[C@@H](CCC(=O)O)C(=O)O)cc1,AC50,[4],0.359 µM (active)
O=C(O)CCC(F)(F)C(F)(F)C(F)(F)C(F)(F)C(F)(F)F,AC50,TTR (gene 7276),3.12 µM (active)
O=C1OC2(c3ccccc31)c1cc(I)c(O)c(I)c1Oc1c2cc(I)c(O)c1I,AC50,[2],2.23 µM (active)
same,AC50,[3],1.79 µM (active)
same,AC50,SRD5A2 (gene 6716),6 µM (active)
CCCCc1oc2ccccc2c1C(=O)c1cc(I)c(OCCN(CC)CC)c(I)c1,outcome,[2],inactive
same,outcome,[3],inactive
same,outcome,SRD5A2 (gene 6716),inactive
same,AC50,[5],19.8 µM (active)
same,AC50,[4],18.2 µM (active)
Oc1c(Cl)cc(Cl)cc1Sc1cc(Cl)cc(Cl)c1O,AC50,IYD (gene 389434),56.9 µM (active) and 88.2 µM (active) and 100 µM (active)
OCC(F)(F)C(F)(F)C(F)(F)C(F)(F)C(F)(F)C(F)(F)C(F)(F)C(F)(F)C(F)(F)C(F)(F)C(F)(F)F,outcome,[1],inactive
same,AC50,[6],1.55 µM (active)
C=CC(=O)OCCC(F)(F)C(F)(F)C(F)(F)C(F)(F)C(F)(F)C(F)(F)C(F)(F)C(F)(F)F,outcome,[1],inactive
same,outcome,[6],inactive
NC(=NCCCCCCN=C(N)/N=C(\N)Nc1ccc(Cl)cc1)/N=C(\N)Nc1ccc(Cl)cc1,AC50,IYD (gene 389434),54.7 µM (active)
same,AC50,[3],50 µM (active)
same,AC50,SRD5A2 (gene 6716),81 µM (active)
O=C(O)C(F)(F)OC(F)(F)C(F)(F)OC(F)(F)C(F)(F)OC(F)(F)C(F)(F)C(F)(F)C(F)(F)F,AC50,IYD (gene 389434),93.2 µM (active)
same,AC50,TTR (gene 7276),1.11 µM (active)
O=C1NS(=O)(=O)c2ccccc21,outcome,[7],inactive
same,outcome,[1],inactive
same,outcome,[8],inactive
same,outcome,[5],inactive
same,outcome,[4],inactive
same,outcome,[9],inactive
CCCCCCCCCCCC,AC50,IYD (gene 389434),38.4 µM (active)
same,outcome,[2],inactive
same,outcome,[3],inactive
same,outcome,SRD5A2 (gene 6716),inactive

# Source: PubChem BioAssay (EPA / NIEHS)
